Activity calls are given as the source filed them. A call without a number means that no potency is given here. The call rests on the fitted dose curve; in most records, active means well fitted curve in the direction sought with a large enough effect in the repeat runs; inconclusive means weak or mixed curves; inactive means flat fitted curve, though single readings scatter.
Potency means the concentration at half of the fitted maximal effect; tags describe the fitted curve by direction and shape or compound fluorescence and quenching.

The assay is described as follows: qHTS assay to test for compound auto fluorescence at 535 nm (green) in HepG2 cell free culture (AID 720686). The following applies: Cell-free medium, green autofluorescence 485/535 nm; series mostly up to 91.3 µM. From the text:
U.S. Tox21 Program National Center for Advancing Translational Sciences [NCATS] NIH Chemical Genomics Center [NCGC] U.S. Environmental Protection Agency [EPA] National Institutes of Environmental Health Sciences [NIEHS] National Toxicology Program [NTP] U.S. Food and Drug Administration [FDA] Tox21 Assay Overview: Compound auto fluorescence often interferes with screening of the compound library against various biological targets and signaling pathways. Some of these compounds may have fluorophoric properties. Such properties may interfere with the assay outputs resulting in false positives and/or negatives. To decrease such complications and ensure the compound activities are relevant in terms of biological response, the Tox21 10K compound library was screened for auto fluorescence. From the fluorophores used as reporter signals in our screening assays, the auto fluorescence equivalencies of compounds against three fluorophores have been evaluated: Triamterene, Fluorescein and Rose Bengal sodium for blue, green and red fluorescence, respectively. The fluorescence intensities were measured using Excitation/Emission wavelengths at 405/460nm, 485/535nm and 540/590nm for blue, green and red labels, respectively. This assay includes the green fluorescence data.
Tox21 Assay Protocol Summary: 5 uL of culture medium (MEM containing 10% FBS) per well was dispensed into black wall/clear bottom 1536-well plates using a Multidrop Combi Dispenser (ThermoFisher Scientific, Waltham, MA). After 23 nL compound or DMSO vehicle was transferred into assay plate by a pintool work station (Kalypsys, San Diego, CA), fluorescence intensities in the assay plates were measured by an Envision (PerkinElmer, Shelton, CT) plate reader using three labels for measuring blue, green and red fluorescence at […] 460, 535 and 590nm respectively.
Regarding `CCCCCCC(C)O` (stereo not given), the Potency entry is “inactive”.

Regarding `Cc1ccc2c(c1)C(=O)OC2=O`, the Potency result was “inactive”.

Consider `Clc1ccc(Sc2cc(Cl)c(Cl)cc2Cl)cc1`, for which the Potency result is “inactive”.

As for `Cc1cccc(Nc2ccccc2C(=O)O)c1C`, the Potency entry is “inactive”.

`C=C[C@H]1CN2CC[C@H]1C[C@H]2[C@H](O)c1ccnc2ccc(OC)cc12`: the Potency result is “inactive”.

On to `CC1(C)O[C@@H]2C[C@H]3[C@@H]4C[C@H](F)C5=CC(=O)C=C[C@]5(C)[C@@]4(F)[C@@H](O)C[C@]3(C)[C@]2(C(=O)CO)O1`, for which the Potency result was “inactive”.

On to `C/C=C/C(=O)N(CC)c1ccccc1C`, for which the Potency entry was “inactive”.

Take `[O-]/[N+](=N\O)c1ccccc1`: the Potency entry is “inactive”.

Regarding `Nc1cc(Cl)c(N)c(Cl)c1`, the Potency entry was “inactive”.

As to `ClC/C=C/CCl`, the Potency entry was “inactive”.

Regarding `Nc1ccc2c(O)cc(S(=O)(=O)O)cc2c1`, the Potency entry was “inactive”.

In the case of `CC(=O)O[C@]1(C(C)=O)CC[C@H]2[C@@H]3C=C(C)C4=CC(=O)CC[C@]4(C)[C@H]3CC[C@@]21C`, the Potency entry was “inactive”.

In the case of `Cc1ccc(S(=O)(=O)NCl)cc1`, the Potency result is “inactive”.

As to `O=[Se](O)O`, the Potency result is “inactive”.

As to `CN(C)CCCN1c2ccccc2Sc2ccc(Cl)cc21`, the Potency entry is “inactive”.

Regarding `C=C1C[C@H]2[C@@H]3C=C(C)C4=CC(=O)CC[C@]4(C)[C@H]3CC[C@]2(C)[C@@]1(OC(C)=O)C(C)=O`, the Potency result was “inactive”.

Consider `CCCCCCCCCCCCCO`, for which the Potency result is “inactive”.

For the molecule `CN(C)C`, the Potency result was “inactive”.

Turning to `CC(C)=CCO`, the Potency result was “inactive”.

Turning to `C[C@]12CC[C@@H]3c4ccc(O)cc4CC[C@H]3[C@@H]1CC[C@H]2O`, the Potency result is “inactive”.

As for `COC(=O)C(C)Oc1ccc(Oc2ncc(C(F)(F)F)cc2Cl)cc1` (stereo not given), the Potency entry was “inactive”.

For the molecule `CC(C)[N+](C)(CCOC(=O)C1c2ccccc2Oc2ccccc21)C(C)C`, the Potency entry is “inactive”.

With `C=CC(C)(O)CCC=C(C)C` (stereo not given), the Potency entry was “inactive”.

Turning to `COCCOCCOCCO`, the Potency result was “inactive”.

In the case of `O=C(O)c1cc(=O)[nH]c(=O)[nH]1`, the Potency entry is “inactive”.

For the molecule `O=Cc1ccccc1C=O`, the Potency result was “inactive”.

With `CC1(C)C(C=C(Cl)Cl)C1C(=O)OCc1cccc(Oc2ccccc2)c1` (stereo not given), the Potency entry is “inactive”.

Take `C=C[C@H]1CN2CC[C@H]1C[C@@H]2[C@@H](O)c1ccnc2ccc(OC)cc12`: the Potency result is “inactive”.

For `O=C(O)CCCCCCCCCCCC(=O)O`, the Potency result was “inactive”.

As for `CN(Cc1cnc2nc(N)nc(N)c2n1)c1ccc(C(=O)N[C@@H](CCC(=O)O)C(=O)O)cc1`, the Potency entry is “inactive”.

With `Brc1nc2ccccc2s1`, the Potency entry was “inactive”.

As for `CC(C)(C)c1cccc(C(C)(C)C)c1O`, the Potency entry is “inactive”.

Regarding `CC/C=C\C/C=C\C/C=C\CCCCCCCC(=O)O`, the Potency result was “inactive”.

Turning to `COc1ccc(-c2coc3cc(O)cc(O)c3c2=O)cc1`, the Potency result is “inactive”.

For the molecule `[Na+]`, the Potency entry was “inactive”.

With `C=CCNCC=C`, the Potency entry is “inactive”.

Consider `O=C1OC2(c3ccccc31)c1cc(I)c(O)c(I)c1Oc1c2cc(I)c(O)c1I`, for which the Potency is 11.2 µM [fluorescent] (active) [middle of 4 runs].

`CC1(C)NC(=O)N(c2ccc([N+](=O)[O-])c(C(F)(F)F)c2)C1=O`: the Potency entry was “inactive”.

In the case of `O=C(CCCN1CCC(O)(c2ccc(Cl)cc2)CC1)c1ccc(F)cc1`, the Potency entry is “inactive”.

As to `c1ccc2cc3ccccc3cc2c1`, the Potency entry is “inactive”.

The values are drawn from PubChem BioAssay (Tox21).
